# ChEMBL document CHEMBL1961873, “Compounds: GSK PKIS; Assays: Nanosyn kinase panel” (2012)
# Key:
# [1] = target: MAP/microtubule affinity-regulating kinase 3 (Homo sapiens) (UniProt P27448); conditions: at 1 µM;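 further: reported values are averaged percent inhibition of MARK3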
# [2] = target: T1, MAP/microtubule affinity-regulating kinase 4 (Homo sapiens) (UniProt Q96L34); conditions: at 0.1 µM
# T1 sequence (whole entry): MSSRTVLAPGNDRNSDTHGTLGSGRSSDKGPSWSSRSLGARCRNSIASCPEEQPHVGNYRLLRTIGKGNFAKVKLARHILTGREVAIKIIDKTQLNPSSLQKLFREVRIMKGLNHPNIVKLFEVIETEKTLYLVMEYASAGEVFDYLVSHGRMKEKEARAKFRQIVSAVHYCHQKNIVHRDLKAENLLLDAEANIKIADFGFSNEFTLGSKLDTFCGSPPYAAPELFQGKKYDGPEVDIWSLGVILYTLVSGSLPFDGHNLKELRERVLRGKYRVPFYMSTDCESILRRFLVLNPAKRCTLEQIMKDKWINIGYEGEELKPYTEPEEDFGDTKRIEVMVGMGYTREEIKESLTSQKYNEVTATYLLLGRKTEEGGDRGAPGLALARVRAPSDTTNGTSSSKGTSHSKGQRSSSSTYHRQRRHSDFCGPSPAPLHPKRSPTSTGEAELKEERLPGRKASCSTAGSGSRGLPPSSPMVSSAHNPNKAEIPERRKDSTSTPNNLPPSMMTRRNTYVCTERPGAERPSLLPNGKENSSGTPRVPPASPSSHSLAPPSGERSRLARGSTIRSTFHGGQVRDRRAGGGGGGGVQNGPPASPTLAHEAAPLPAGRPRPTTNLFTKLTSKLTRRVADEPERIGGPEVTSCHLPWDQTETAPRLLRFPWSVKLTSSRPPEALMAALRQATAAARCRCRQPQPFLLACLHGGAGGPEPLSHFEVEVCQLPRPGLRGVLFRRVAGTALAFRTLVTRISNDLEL
# [3] = target: T1, MAP/microtubule affinity-regulating kinase 4 (Homo sapiens); conditions: at 1 µM
# [4] = target: Maternal embryonic leucine zipper kinase (Homo sapiens) (UniProt Q14680); conditions: at 0.1 µM
# [5] = target: Maternal embryonic leucine zipper kinase (Homo sapiens) (UniProt Q14680); conditions: at 1 µM
# [6] = target: MAP kinase-interacting serine/threonine-protein kinase 1 (Homo sapiens) (UniProt Q9BUB5); conditions: at 0.1 µM
# [7] = target: MAP kinase-interacting serine/threonine-protein kinase 1 (Homo sapiens) (UniProt Q9BUB5); conditions: at 1 µM
# [8] = target: MAP kinase-interacting serine/threonine-protein kinase 2 (Homo sapiens) (UniProt Q9HBH9); conditions: at 0.1 µM
# [9] = target: MAP kinase-interacting serine/threonine-protein kinase 2 (Homo sapiens) (UniProt Q9HBH9); conditions: at 1 µM
# [10] = target: Serine/threonine-protein kinase MARK2 (Homo sapiens) (UniProt Q7KZI7); conditions: at 0.1 µM
# [11] = target: Serine/threonine-protein kinase MARK2 (Homo sapiens) (UniProt Q7KZI7); conditions: at 1 µM
# [12] = target: PAS domain-containing serine/threonine-protein kinase (Homo sapiens) (UniProt Q96RG2); conditions: at 0.1 µM
# [13] = target: PAS domain-containing serine/threonine-protein kinase (Homo sapiens) (UniProt Q96RG2); conditions: at 1 µM
# [14] = target: Phosphorylase b kinase gamma catalytic chain, skeletal muscle/heart isoform (Homo sapiens) (UniProt Q16816); conditions: at 0.1 µM
# [15] = target: Phosphorylase b kinase gamma catalytic chain, skeletal muscle/heart isoform (Homo sapiens) (UniProt Q16816); conditions: at 1 µM
# [16] = target: T2, Phosphorylase b kinase gamma catalytic chain, liver/testis isoform (Homo sapiens) (UniProt P15735); conditions: at 0.1 µM
# T2 sequence (whole entry): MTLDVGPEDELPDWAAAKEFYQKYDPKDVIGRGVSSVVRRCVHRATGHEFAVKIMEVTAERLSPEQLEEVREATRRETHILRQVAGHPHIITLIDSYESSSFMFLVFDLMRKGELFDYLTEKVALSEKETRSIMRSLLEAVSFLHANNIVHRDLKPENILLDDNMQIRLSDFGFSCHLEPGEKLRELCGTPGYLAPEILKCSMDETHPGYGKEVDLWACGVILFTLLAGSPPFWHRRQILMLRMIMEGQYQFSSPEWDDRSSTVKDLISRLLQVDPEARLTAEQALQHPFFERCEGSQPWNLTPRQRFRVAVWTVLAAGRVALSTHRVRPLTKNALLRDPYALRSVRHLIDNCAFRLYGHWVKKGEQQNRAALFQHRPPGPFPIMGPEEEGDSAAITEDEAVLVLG
# [17] = target: T2, Phosphorylase b kinase gamma catalytic chain, liver/testis isoform (Homo sapiens); conditions: at 1 µM
# [18] = target: Serine/threonine-protein kinase pim-1 (Homo sapiens) (UniProt P11309); conditions: at 0.1 µM
# [19] = target: Serine/threonine-protein kinase pim-1 (Homo sapiens) (UniProt P11309); conditions: at 1 µM
# [20] = target: Serine/threonine-protein kinase pim-2 (Homo sapiens) (UniProt Q9P1W9); conditions: at 0.1 µM;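 further: reported value is the mean percent inhibition of PIM2, measured in the GSK PKIS kinase inhibitor set screen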
# Sequence of Serine/threonine-protein kinase pim-2 (Homo sapiens) (Q9P1W9 whole entry, looked up): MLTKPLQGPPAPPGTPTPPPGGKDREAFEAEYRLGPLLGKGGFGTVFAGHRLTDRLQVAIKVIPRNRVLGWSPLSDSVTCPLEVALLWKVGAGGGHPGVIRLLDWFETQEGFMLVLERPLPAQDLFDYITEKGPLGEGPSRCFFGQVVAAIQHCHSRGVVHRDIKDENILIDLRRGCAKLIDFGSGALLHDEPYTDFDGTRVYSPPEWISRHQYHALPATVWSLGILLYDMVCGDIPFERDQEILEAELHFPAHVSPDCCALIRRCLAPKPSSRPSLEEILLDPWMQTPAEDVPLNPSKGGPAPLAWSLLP
# Sequence of MAP/microtubule affinity-regulating kinase 3 (Homo sapiens) (P27448 whole entry, looked up): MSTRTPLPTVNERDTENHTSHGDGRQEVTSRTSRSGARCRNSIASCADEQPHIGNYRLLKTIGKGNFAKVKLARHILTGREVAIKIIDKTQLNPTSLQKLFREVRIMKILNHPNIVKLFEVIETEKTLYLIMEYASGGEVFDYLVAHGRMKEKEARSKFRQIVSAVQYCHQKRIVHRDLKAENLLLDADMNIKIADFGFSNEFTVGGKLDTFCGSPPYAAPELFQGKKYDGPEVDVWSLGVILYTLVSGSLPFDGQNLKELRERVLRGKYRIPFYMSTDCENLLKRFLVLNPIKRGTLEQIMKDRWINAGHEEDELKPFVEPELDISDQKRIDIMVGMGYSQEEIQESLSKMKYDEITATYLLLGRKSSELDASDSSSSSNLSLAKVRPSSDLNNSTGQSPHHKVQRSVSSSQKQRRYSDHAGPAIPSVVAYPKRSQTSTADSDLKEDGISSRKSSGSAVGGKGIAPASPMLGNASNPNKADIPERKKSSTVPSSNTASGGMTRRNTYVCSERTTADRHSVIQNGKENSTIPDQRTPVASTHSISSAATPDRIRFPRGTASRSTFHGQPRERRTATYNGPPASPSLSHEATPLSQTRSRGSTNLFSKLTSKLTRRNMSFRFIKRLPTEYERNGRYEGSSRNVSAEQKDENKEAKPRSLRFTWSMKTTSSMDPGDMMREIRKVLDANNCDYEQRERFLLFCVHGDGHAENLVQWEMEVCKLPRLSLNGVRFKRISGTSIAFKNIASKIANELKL
# Sequence of MAP kinase-interacting serine/threonine-protein kinase 2 (Homo sapiens) (Q9HBH9 whole entry, looked up): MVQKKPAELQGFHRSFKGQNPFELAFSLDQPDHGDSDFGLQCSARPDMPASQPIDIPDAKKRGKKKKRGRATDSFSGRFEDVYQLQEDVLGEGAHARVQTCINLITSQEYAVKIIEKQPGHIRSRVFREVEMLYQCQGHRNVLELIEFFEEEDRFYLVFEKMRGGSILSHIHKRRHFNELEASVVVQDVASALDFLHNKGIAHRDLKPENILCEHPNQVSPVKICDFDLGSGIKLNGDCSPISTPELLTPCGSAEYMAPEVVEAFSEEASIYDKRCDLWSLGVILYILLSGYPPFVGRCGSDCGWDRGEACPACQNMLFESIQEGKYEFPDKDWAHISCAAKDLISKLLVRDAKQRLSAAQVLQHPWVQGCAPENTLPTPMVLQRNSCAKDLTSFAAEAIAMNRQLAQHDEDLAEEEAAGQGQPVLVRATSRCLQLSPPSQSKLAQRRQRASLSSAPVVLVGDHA
# Sequence of Maternal embryonic leucine zipper kinase (Homo sapiens) (Q14680 whole entry, looked up): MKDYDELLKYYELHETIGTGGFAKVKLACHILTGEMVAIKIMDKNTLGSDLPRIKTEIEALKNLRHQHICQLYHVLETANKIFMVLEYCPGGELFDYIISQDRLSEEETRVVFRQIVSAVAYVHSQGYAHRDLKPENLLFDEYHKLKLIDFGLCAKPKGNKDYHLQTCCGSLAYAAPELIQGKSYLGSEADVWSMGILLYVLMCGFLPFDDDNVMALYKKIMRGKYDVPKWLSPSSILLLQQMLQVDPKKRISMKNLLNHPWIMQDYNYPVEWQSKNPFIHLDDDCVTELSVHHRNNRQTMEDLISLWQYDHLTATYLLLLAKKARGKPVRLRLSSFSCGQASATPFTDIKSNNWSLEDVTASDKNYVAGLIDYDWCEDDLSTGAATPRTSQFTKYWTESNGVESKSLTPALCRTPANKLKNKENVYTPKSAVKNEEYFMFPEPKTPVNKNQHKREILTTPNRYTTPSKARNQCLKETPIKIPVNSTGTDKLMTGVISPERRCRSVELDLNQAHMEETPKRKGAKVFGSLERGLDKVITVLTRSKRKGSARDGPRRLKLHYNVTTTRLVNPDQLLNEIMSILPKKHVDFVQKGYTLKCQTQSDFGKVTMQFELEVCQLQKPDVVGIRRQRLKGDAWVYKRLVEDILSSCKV
# Sequence of PAS domain-containing serine/threonine-protein kinase (Homo sapiens) (Q96RG2 whole entry, the tested form may be a part, canonical isoform): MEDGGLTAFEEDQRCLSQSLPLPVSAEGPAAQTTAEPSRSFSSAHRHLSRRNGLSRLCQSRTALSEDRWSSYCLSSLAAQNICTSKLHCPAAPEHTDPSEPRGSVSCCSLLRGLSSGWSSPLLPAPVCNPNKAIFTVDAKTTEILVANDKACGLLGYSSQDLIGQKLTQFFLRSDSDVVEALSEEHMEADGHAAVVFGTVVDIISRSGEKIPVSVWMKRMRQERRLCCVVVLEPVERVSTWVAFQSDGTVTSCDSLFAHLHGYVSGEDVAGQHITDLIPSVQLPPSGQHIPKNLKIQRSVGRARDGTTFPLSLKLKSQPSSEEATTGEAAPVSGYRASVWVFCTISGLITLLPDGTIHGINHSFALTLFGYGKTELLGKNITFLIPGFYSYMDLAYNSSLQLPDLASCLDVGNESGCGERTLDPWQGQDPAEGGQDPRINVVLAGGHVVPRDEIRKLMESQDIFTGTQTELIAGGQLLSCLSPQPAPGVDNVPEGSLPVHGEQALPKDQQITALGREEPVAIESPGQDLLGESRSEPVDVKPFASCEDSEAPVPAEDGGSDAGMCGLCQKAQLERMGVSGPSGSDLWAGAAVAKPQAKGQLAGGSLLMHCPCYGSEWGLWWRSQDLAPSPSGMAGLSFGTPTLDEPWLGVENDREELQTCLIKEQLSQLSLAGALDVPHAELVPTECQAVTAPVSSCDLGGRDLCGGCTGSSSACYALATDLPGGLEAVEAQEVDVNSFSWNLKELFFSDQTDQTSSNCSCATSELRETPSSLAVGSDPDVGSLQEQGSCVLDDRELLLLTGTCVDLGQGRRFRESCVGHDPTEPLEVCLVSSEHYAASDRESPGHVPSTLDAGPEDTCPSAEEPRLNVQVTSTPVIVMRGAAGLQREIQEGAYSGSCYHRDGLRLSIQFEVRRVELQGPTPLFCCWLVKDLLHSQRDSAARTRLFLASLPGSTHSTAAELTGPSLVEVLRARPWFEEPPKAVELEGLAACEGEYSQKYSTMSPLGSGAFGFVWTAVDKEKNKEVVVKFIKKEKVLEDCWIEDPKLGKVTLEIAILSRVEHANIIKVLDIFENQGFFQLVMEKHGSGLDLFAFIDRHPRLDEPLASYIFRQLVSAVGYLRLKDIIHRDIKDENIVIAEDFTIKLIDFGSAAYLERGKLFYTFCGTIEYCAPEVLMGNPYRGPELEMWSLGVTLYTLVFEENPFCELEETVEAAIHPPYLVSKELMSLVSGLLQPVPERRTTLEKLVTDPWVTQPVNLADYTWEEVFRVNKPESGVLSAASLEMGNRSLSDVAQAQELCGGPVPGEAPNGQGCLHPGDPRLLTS
# Sequence of Phosphorylase b kinase gamma catalytic chain, skeletal muscle/heart isoform (Homo sapiens) (Q16816 whole entry, looked up, canonical isoform): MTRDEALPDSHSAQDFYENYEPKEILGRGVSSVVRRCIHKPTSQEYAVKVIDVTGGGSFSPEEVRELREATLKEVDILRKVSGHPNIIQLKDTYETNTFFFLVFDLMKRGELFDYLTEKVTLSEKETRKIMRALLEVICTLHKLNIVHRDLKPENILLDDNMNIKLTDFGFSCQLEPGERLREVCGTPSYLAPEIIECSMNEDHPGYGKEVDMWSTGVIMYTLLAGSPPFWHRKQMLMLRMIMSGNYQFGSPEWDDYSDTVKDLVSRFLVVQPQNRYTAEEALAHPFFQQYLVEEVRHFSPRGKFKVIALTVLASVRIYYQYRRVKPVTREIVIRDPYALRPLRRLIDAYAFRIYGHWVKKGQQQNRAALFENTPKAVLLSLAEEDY
# Sequence of MAP kinase-interacting serine/threonine-protein kinase 1 (Homo sapiens) (Q9BUB5 whole entry, looked up): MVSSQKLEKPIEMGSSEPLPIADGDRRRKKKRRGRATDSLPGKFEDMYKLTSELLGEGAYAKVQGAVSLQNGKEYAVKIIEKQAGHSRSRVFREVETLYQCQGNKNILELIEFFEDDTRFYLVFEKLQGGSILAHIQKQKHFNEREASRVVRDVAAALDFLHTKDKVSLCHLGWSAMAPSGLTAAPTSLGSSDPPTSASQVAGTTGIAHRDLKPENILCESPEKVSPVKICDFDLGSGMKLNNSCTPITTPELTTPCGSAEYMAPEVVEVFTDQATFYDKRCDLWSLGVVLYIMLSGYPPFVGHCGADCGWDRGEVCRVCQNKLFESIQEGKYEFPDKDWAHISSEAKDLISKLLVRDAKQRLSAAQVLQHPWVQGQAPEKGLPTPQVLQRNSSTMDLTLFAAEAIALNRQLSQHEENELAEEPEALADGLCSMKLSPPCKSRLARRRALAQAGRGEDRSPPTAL
# Sequence of Serine/threonine-protein kinase pim-1 (Homo sapiens) (P11309 whole entry, looked up): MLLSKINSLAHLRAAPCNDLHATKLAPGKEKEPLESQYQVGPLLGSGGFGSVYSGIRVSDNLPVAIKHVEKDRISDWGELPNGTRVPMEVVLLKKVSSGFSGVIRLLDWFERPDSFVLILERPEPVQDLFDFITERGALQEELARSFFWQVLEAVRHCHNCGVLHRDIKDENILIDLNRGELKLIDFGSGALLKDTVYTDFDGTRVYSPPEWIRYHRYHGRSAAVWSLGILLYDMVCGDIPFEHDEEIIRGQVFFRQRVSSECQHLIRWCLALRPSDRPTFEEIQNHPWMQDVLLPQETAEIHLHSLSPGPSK
Compound,inhibition [1] [%],inhibition [2] [%],inhibition [3] [%],inhibition [4] [%],inhibition [5] [%],inhibition [6] [%],inhibition [7] [%],inhibition [8] [%],inhibition [9] [%],inhibition [10] [%],inhibition [11] [%],inhibition [12] [%],inhibition [13] [%],inhibition [14] [%],inhibition [15] [%],inhibition [16] [%],inhibition [17] [%],inhibition [18] [%],inhibition [19] [%],inhibition [20] [%]
CC(C)=Cc1cccc2c1/C(=N/Nc1ccc(S(N)(=O)=O)cc1)C(=O)N2,20.6,1.89,20,0.98,25.6,0.23,7.18,1.9,4.65,1.87,14.2,0.93,1.77,0.64,26.6,1.74,8.45,1.05,1.77,0.72
CC(=O)Nc1cccc(C#Cc2cncnc2Nc2ccc(OCc3cccc(F)c3)c(Cl)c2)n1,3.05,0.52,0.84,-2.29,-2.61,0.9,18.7,3.48,14.3,1.78,-0.36,1.79,6.21,1.84,3.66,0.59,6.86,1.5,0.89,0.58
Fc1cccc(COc2ccc(Nc3ncnc4sc(-c5cccs5)cc34)cc2Cl)c1,3.4,0.59,1.48,2.25,3.16,2.11,5.61,1.36,5.08,1.15,4.63,0.96,-0.11,2.66,6.77,-1.25,-2.01,0.38,1.29,0.52
COc1ccc(-c2nn3ncccc3c2-c2ccnc(Nc3ccc(Cl)c(C(F)(F)F)c3)n2)cc1,6.57,0.48,0.08,0.2,4.8,-1.04,5.69,1.9,2.43,-0.27,-0.83,0.24,2.12,3.41,5.53,2.13,5.41,0.1,0.37,0.12
Cc1cc(O)cc(C)c1/C=C/c1cncc(-c2nn[nH]n2)c1,5.96,2.37,3.69,4.83,8.68,20.6,65.3,22.6,63.8,0.37,3.29,-0.17,-1.14,6.07,4.92,4.78,2.82,0.66,1.59,-3.3
COc1cc2ncn(-c3cc(O[C@H](C)c4ccccc4Cl)c(C(N)=O)s3)c2cc1OC,37.2,4.58,32,4.94,23.7,3.54,11.9,3.53,11.8,2.26,17.8,1.62,5.27,3.66,6.72,6.57,12.9,1.15,3.93,0.26
NCc1ccc(-c2nc(-c3ccc(Cl)c(O)c3)c(-c3ccncc3)[nH]2)cc1,5.09,0.06,2.57,0.75,-1.02,-2.18,6.58,1.14,4.8,-0.38,2.58,0.34,-0.1,0.14,3.18,0.02,-1.08,1.18,0.18,-0.05
CCn1c(-c2nonc2N)nc2cnc(Oc3cccc(NC(=O)c4ccc(OCCN5CCOCC5)cc4)c3)cc21,8.24,1.29,4.43,10.4,50.5,3.45,13.3,3.73,21,1.17,11,-1.22,-0.7,-3.59,6.37,3.34,1.77,0.47,10.4,-0.49
CN(C)c1cc2c(Nc3ccc4nc(Cc5ccccc5)[nH]c4c3)ncnc2cn1,5,2.82,3,6.98,11.4,3.69,8.7,0.92,4.05,0.6,1.13,0.02,-2.17,7.34,13.4,5.65,5.19,1.36,3.18,-0.82
CS(=O)(=O)CCN(CC#N)Cc1ccc(-c2ccc3ncnc(Nc4ccc(OCc5cccc(F)c5)c(Cl)c4)c3c2)o1,-0.24,0.8,-0.12,3.85,8.4,1.32,5.64,2.33,11.5,-0.92,-1.1,-0.15,-0.89,2.68,5.37,1.91,1.52,-1.56,-0.76,-4.12
O=C(Nc1n[nH]c2nc(-c3ccco3)c(Br)cc12)C1CC1,-5.02,1.46,2.43,2.96,7.3,3.3,13.9,1.26,1.34,-0.08,2.09,0.09,-1.87,1.65,2.36,4.24,1.34,-0.5,0.54,-0.2
CCCN1CCC(Oc2cc(Nc3nc(Nc4cccc(F)c4C(N)=O)c4cc[nH]c4n3)c(OC)cc2Cl)CC1,1.93,-0.13,2.83,1.25,21.2,1.13,3.91,0.85,0.99,-0.3,1.3,0.73,1.6,1.4,24.2,-0.41,0.31,4.08,25.4,0.5
Cc1ccc(C(=O)NC2CCCCC2)cc1-c1ccc(C(=O)NCC2CC2)cc1,2.82,1.51,1.5,1.92,2.41,1.78,2.58,0.32,-0.44,0.34,0.99,1.33,-0.83,0.53,-0.89,3.98,1.55,-0.39,0.56,1.02
